DT40 TDP1 no CPT – qHTS for Inhibitors of human tyrosyl-DNA phosphodiesterase 1 (TDP1): qHTS in cells in absence of CPT. DT40 Tdp1-/- hTDP1 cells, no CPT, ATP luminescence, 48 h. Potency, µM (doses to about 46.2 µM), inactives show at the highest dose activity change, negative = growth inhibition, hits mostly inhibitors. hit rate 15% among 420,000; note: potency is the fitted concentration of half-maximal effect; nearly all actives have a fitted effect of over 55% in size
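DT40 Tdp1-/-;hTDP1 cells, no CPT (DMSO vehicle only), 400 cells/well; compounds pin-transferred; ≥48 hr, 37 °C; CellTiter-Glo 30 min RT dark, luminescence read.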
TDP1 cell CPT – qHTS for Inhibitors of human tyrosyl-DNA phosphodiesterase 1 (TDP1): qHTS in cells in presence of CPT; AID 686979, 2013; hit rate 12% among 420,000; Potency, µM (doses to about 46.2 µM), inactives show at the top dose activity change, negative = growth inhibition, actives largely listed as inhibitors; chicken DT40 Tdp1-/-;hTDP1 cells + 20 nM CPT, ATP luminescence, 48 h; note: potency is the fitted concentration of half-maximal effect; nearly all actives have a fitted effect of over 55% in size
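Cell growth measured by CellTiter-Glo luminescence after a minimum 48 h, 37 C compound exposure with 20 nM CPT in Tdp1-knockout DT40 cells stably expressing hTDP1, seeded 400/well; qHTS titration format.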
TDP1 inh – qHTS Assay for Inhibitors of Tyrosyl-DNA Phosphodiesterase (TDP1); Tyrosyl-DNA phosphodiesterase 1 (Homo sapiens), Q9NUW8; recombinant TDP1, AlphaScreen DNA substrate cleavage; Potency, µM (top dose mostly 130 µM), for the others: at the highest dose activity change, negative = inhibition, most hits filed as inhibitors; hit rate 0.28% among 350,000; AID 485290, 2010; note: potency is the fitted concentration of half-maximal effect; nearly all actives have a fitted effect of over 40% in size
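Signal: AlphaScreen proximity between streptavidin donor and anti-FITC acceptor beads on intact substrate. Reaction: Tdp1 1 nM, substrate 15 nM final, 5 min RT after 15 min compound preincubation.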
IL-1B inflam inh – qHTS for Inhibitors of Inflammasome Signaling: IL-1-beta AlphaLISA Primary Screen. THP-1 LPS/ATP IL-1B secretion, AlphaLISA, 16 h; active compounds read low. activity change, % at 57.5 µM. hit rate 4.7% among 360,000; in the data active = activity change below about -50%; inconclusive = mostly about -30% to -49%
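Secreted IL-1B measured by AlphaLISA bead assay after 16 h compound exposure of THP-1 cells; compounds (final up to 57.5 uM) added 1 h before LPS (250 ng/mL) and ATP (1.25 mM) stimulation; lower signal means less secretion.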
Six1-Eya2 blk – qHTS Assay for Inhibitors of the Six1/Eya2 Interaction; activity change, % (test concentration not listed); AlphaScreen GST-Six1/His-Eya2 binding, biochemical; active compounds read low; hit rate 0.56% among 360,000; Homeobox protein SIX1 (Homo sapiens) + Protein phosphatase EYA2 (Homo sapiens), …; in the data active = activity change below about -65%; inconclusive = mostly about -30% to -63%
Target sequence (O00167 whole entry, looked up): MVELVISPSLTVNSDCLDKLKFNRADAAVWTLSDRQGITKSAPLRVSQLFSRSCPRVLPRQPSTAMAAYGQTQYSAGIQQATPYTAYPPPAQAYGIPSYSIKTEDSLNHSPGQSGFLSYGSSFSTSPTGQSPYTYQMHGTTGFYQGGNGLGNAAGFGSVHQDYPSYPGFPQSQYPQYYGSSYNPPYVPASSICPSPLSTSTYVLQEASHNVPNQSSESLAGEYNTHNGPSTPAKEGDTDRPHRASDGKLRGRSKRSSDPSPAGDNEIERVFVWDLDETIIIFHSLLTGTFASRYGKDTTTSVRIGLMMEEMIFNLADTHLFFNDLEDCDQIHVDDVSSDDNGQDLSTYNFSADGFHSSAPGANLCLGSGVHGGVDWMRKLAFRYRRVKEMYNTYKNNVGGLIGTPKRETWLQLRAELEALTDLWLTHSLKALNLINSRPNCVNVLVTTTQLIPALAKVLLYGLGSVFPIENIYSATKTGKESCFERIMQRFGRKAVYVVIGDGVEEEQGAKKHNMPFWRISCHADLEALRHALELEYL
Target sequence (Q15475 whole entry, looked up): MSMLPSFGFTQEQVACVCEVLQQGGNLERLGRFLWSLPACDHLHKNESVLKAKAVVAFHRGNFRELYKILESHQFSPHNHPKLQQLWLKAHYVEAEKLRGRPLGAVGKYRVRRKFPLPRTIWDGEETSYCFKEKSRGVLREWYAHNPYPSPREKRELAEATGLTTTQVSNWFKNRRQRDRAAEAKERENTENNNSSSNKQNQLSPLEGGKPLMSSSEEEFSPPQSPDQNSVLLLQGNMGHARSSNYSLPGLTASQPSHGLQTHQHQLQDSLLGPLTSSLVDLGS
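Compounds are tested against tagged Six1 and Eya2 proteins bridged by glutathione donor and nickel acceptor beads; after a one-hour incubation at 37 °C without light, AlphaScreen emission is recorded.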
CtBP-E1A inh – qHTS Assay for Inhibitors of the CtBP/E1A Interaction; AlphaScreen GST-E1A/His-CtBP binding, 1536-well; active compounds read low; hit rate 0.49% among 340,000; activity change, % (test concentration not listed); CtBP / adenovirus E1A interaction (AlphaScreen); in the data active = activity change below about -65%; inconclusive = mostly about -30% to -63%
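In 5 uL wells, 23 nL compound meets equimolar GST-E1A and His-CtBP (5X stock 125 nM each) for 2 h, 37 °C. Beads (5X, 50 ug/mL) then 1 h, 37 °C, dark.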
* = called active by the depositor; ? = inconclusive; · = no result shown. The list is not random: actives were taken first. Their share in the collection is about 18%. Unless noted, calls come from the whole dose curve; as a rule, active = well fitted curve in the direction sought with a large enough effect; inconclusive = small, poorly fitted or top-dose-only effect, or another doubt; inactive = no such curve, though single readings can be large; an effect the other way counts as inactive or inconclusive. % is set by controls: 0 for no effect and ±100 for the full control effect.

SMILES	DT40 TDP1 no CPT	TDP1 cell CPT	TDP1 inh	IL-1B inflam inh	Six1-Eya2 blk	CtBP-E1A inh
CCCCN(C)c1c(C)nc2ccc(C(=O)N(C)Cc3ccco3)cn12	18.4µM*	?	·	-2.6	5.3	-7.0
COc1cc(/C=N/NC(=O)CSc2cc(C)c(Br)cc2C)ccc1O	?	?	2.3%	-0.6	-0.7	-3.8
COC(=O)c1ccc(NC(=O)Cn2nc(SC)n(N)c2=S)cc1	-12.7%	14.4%	0.0%	-16.0	7.0	-0.5
Cc1cc(-n2c(SCc3ccccc3F)nc3[nH]ncc3c2=O)ccc1Cl	16.4µM*	?	8.5%	·	·	·
CCOC(=O)c1c(C)oc2nc(C)nc(NCc3cccc(Cl)c3)c12	20.6µM*	?	-3.2%	·	·	·
Cc1cc(C)c(S(=O)(=O)n2cnc(C)c2)c(C)c1	-3.0%	-2.2%	2.6%	·	·	·
COc1ccc(CNC(=O)Nc2cccc(C(F)(F)F)c2)cc1OC	9.2µM*	?	-7.9%	3.1	4.6	6.7
CC(C)(C)c1ccc(NC(=O)N2CCN(c3ccc([N+](=O)[O-])cn3)CC2)cc1	8.2µM*	3.26µM*	3.7%	·	-8.1	0.9
O=C(Nc1nc(-c2cccc3ccccc23)cs1)c1ccc2c(c1)S(=O)(=O)c1ccccc1C2=O	9.2µM*	18.4µM*	-4.8%	22.1	4.7	-1.6
CCOC(=O)c1sc2cccc(F)c2c1S(=O)(=O)NCc1ccccc1Cl	-18.5%	-26.7%	-0.6%	·	·	·
CCn1c(CNc2ccc(Cl)cc2)nnc1SCc1ccc(Cl)cc1	18.4µM*	?	5.0%	-1.7	-0.4	-6.8
CC(=O)N1[C@H](Cc2ccccc2)C=C[C@]1(C)C(=O)NCc1cc(F)cc(C(F)(F)F)c1	·	·	12.3%	·	·	·
COc1ccc(CCN(Cc2cccs2)S(=O)(=O)c2ccc(-n3cnnn3)cc2)cc1OC	?	11.6µM*	2.1%	-19.3	-2.8	-2.2
Fc1cccc(NC(=S)NNc2c3ccccc3nc3ccccc23)c1	0.92µM*	1.3µM*	11.5%	7.0	?	-2.9
COc1ccccc1N1CCN(c2nc3ccc(C)cc3nc2-n2nc(C)cc2C)CC1	20.6µM*	23.1µM*	0.0%	·	·	·
CN1CCN(C(=S)Nc2cccc(C(F)(F)F)c2)CC1	-24.5%	-4.8%	2.3%	-5.8	0.9	0.8
Cc1ccc(Cl)c(OCC(=O)OCC(=O)c2ccc[nH]2)c1	-10.0%	?	-2.5%	-1.6	-2.4	0.9
Oc1c(Cl)cc(Cl)cc1C1Nc2ccccc2-n2cccc21 (stereo not given)	-27.7%	3.6%	3.8%	·	?	?
OCCCn1c(C2CCCN2c2nc(-c3ccc(F)cc3)cs2)nc2cc(Cl)c(Cl)cc21 (stereo not given)	16.4µM*	?	·	-9.3	-14.3	·
CC(=O)N1CC=C2C(C#N)=C(N)C(C#N)(C#N)[C@H](c3ccoc3)[C@H]2C1	-2.5%	-27.3%	3.2%	3.6	-9.3	-15.7
